Source: PubChem (several laboratories)
TLR9-MyD88 inh – inhibitors of human TLR9-MyD88 binding | 340,000 tested, 0.21% active | inhibition, % at 4.98 µM | Q9NR96+Q99836 | CHO BLA complementation TLR9-MyD88, CCF4 FRET ratio;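 active = inhibition above the mean over all tested compounds plus 3 SD, cut at about 21% in these data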;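 also: 0% = DMSO only wells and 100% = clavulanate BLA inhibitor control wells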
HSF1 inhib – HSF1 inhibition | NIH3T3-HGL HSE-luciferase, MG132-induced, luminescence 8 h; hits give low values | activity change, negative = inhibition, % at 7.5 µM (by protocol) | 300,000 tested, 0.77% active | AID 2098;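 active = more than half of replicate wells show activity change below -50%, luminescence cut by over half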;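 also: luciferase reports HSF-1 transcriptional activity via heat shock element; 0% = median of DMSO wells and -100% = zero luminescence signal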
TLR4 MyD88 comp – inhibitors of human TLR4-MyD88 binding | 200,000 tested, 0.18% active | inhibition, % at 8.4 µM | HeLa CL3-4 TLR4/MyD88 BLA complementation, FRET ratio | O00206+Q99836; in the data active = inhibition above about 25%;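 also: 0% = vehicle and 100% = reference inhibitor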
Target sequence (O00206 whole entry, looked up): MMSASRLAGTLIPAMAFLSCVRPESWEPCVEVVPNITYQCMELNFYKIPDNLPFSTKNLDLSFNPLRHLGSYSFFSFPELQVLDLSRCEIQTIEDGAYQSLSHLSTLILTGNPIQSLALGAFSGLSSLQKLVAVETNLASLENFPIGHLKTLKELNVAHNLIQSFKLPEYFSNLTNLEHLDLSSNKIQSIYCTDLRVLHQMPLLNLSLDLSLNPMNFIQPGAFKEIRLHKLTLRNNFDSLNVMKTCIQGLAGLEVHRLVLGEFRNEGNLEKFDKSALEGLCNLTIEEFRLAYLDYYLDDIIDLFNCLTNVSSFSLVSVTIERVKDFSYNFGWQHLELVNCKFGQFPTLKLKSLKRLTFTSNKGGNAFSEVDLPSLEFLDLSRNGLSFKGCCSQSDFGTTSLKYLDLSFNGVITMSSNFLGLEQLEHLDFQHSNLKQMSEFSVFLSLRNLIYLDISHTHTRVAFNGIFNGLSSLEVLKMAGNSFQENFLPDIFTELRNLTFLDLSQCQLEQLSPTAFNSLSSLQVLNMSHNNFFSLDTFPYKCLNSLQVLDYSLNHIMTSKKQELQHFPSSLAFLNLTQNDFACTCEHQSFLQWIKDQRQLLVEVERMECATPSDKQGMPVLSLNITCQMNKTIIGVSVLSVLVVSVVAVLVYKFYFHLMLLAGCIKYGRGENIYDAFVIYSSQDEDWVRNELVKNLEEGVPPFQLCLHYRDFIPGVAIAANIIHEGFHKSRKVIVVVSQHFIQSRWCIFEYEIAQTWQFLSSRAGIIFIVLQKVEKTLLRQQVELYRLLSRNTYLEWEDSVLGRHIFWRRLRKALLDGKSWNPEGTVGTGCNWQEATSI
Target sequence (Q99836 whole entry, looked up): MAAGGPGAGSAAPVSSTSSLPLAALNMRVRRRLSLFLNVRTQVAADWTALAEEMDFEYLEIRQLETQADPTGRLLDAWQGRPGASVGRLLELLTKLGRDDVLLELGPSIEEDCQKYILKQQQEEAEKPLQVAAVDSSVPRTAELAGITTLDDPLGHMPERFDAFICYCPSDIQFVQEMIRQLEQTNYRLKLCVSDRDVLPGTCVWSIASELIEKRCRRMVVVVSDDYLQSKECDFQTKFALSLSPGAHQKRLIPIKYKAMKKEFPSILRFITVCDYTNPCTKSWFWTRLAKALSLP
HSF-1 act – increases HSF-1 driven luciferase reporter signal. NIH3T3-HGL HSF-1 luciferase reporter, MG132, 8 h; 100% = twice DMSO control signal. 300,000 tested, 1.7% active. AID 504408. activation, % at 9 µM;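 active = mean replicate activation of at least 50% with a set share of replicates each reaching 50%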;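 also: 0% = median of the neutral control wells and 100% = twice that signal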
NOD2 RIPK2 PPI – inhibitors of human NOD2-RIPK2 interaction. O43353. CHO BLA complementation NOD2-RIPK2, CCF4 ratio. inhibition, % at 4.98 µM. 360,000 tested, 0.38% active; in the data active = inhibition above about 21%;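 also: 0% = vehicle only and 100% = reference blocker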
* marks the source's active call; other numbers are inactive results; ! = repeats disagree. A selection: hits, their analogues and other compounds. The true share with any hit is near 2.4%.

Results for CC(=O)N1CCN(c2ccc(NC(=O)c3ccc(Br)o3)cc2Cl)CC1 ?
TLR9-MyD88 inh: -10; HSF1 inhib: 4; TLR4 MyD88 comp: -19; HSF-1 act: 11; NOD2 RIPK2 PPI: -7

Results for Nc1nn(-c2cccc(F)n2)cc1-c1ccc(Cl)cc1 ?
TLR9-MyD88 inh: -2; HSF1 inhib: 32; TLR4 MyD88 comp: -10; HSF-1 act: 85*; NOD2 RIPK2 PPI: -10

How did COc1ccc(S(=O)(=O)N2CCCCC2)cc1NC(=O)C1CC1C (stereo not drawn) do in these assays?
TLR9-MyD88 inh: -10; NOD2 RIPK2 PPI: -18

What do the screens show for `COc1ccc(/C=N\NC(=O)c2ccccc2F)cc1COc1ccc(F)cc1F`?
TLR9-MyD88 inh: 9; HSF1 inhib: -6; HSF-1 act: -16; NOD2 RIPK2 PPI: 9

Results for C=CCSC1=Nc2sccc2C2=NC(=O)CN12 ?
TLR9-MyD88 inh: 8; HSF1 inhib: -75*; TLR4 MyD88 comp: -6; HSF-1 act: -81; NOD2 RIPK2 PPI: -2

Results for CCN(c1ccccc1)S(=O)(=O)c1ccc(Cl)c(C(=O)N(CC2CCCO2)C2CCS(=O)(=O)C2)c1 (stereo not drawn) ?
TLR9-MyD88 inh: -4; HSF1 inhib: -58*; TLR4 MyD88 comp: -3; HSF-1 act: -64; NOD2 RIPK2 PPI: -4

How did CC(C)NCC(O)COCc1ccc(Cl)cc1 (stereo not drawn) do in these assays?
TLR9-MyD88 inh: -7; HSF1 inhib: 17; TLR4 MyD88 comp: -6; HSF-1 act: 53*; NOD2 RIPK2 PPI: -8

What do the screens show for `CS(=O)(=O)N1CCCC(C(=O)Nc2ccc(F)c(F)c2)C1` (stereo not drawn)?
TLR9-MyD88 inh: -2; NOD2 RIPK2 PPI: -3

What do the screens show for `CC1CCN(C(=O)c2ccc(-c3ccccc3Cl)o2)CC1`?
TLR9-MyD88 inh: 5; HSF1 inhib: 38; HSF-1 act: 56*; NOD2 RIPK2 PPI: 10

How did CCCCN(CCCC)Cc1cc(=O)oc2cc(OC)c(Cl)cc12 do in these assays?
NOD2 RIPK2 PPI: -5

Results for COCCn1c(SCC(=O)NCCc2ccccc2)nnc1-c1ccco1 ?
TLR9-MyD88 inh: -3; HSF1 inhib: 27; TLR4 MyD88 comp: 1; HSF-1 act: 55*; NOD2 RIPK2 PPI: 0

How did CC(=O)c1ccc(NC(=O)CCCN2C(=O)/C(=C/C(C)=C/c3ccccc3)SC2=S)cc1 do in these assays?
TLR9-MyD88 inh: -5; HSF1 inhib: 37; TLR4 MyD88 comp: 1; HSF-1 act: 70*; NOD2 RIPK2 PPI: -5

How did O=C1C=CC(=O)N1Cc1ccncc1 do in these assays?
TLR9-MyD88 inh: 1; NOD2 RIPK2 PPI: -2

Results for CS(=O)(=O)N(CC(=O)NCC1CCCO1)c1cc(Cl)ccc1Cl (stereo not drawn) ?
TLR9-MyD88 inh: -7; HSF1 inhib: 18; TLR4 MyD88 comp: 1; HSF-1 act: 54*; NOD2 RIPK2 PPI: -6

How did CCC(CC)c1nnc(NC(=O)Cc2c[nH]c3ccccc23)s1 do in these assays?
TLR9-MyD88 inh: -2; NOD2 RIPK2 PPI: 7

Results for Nc1cc(OC(=O)c2ccc(F)cc2)nn1S(=O)(=O)c1ccc(F)cc1 ?
TLR9-MyD88 inh: 3; HSF1 inhib: 38; HSF-1 act: 76*; NOD2 RIPK2 PPI: -11

Results for Cc1ccc2nc(-c3sc4nc(C)ccc4c3N)[nH]c2c1 ?
TLR9-MyD88 inh: 10; HSF1 inhib: -42; TLR4 MyD88 comp: 1; HSF-1 act: -54; NOD2 RIPK2 PPI: 9

What do the screens show for `Cc1cnc(NC(=O)Nc2ccc(Cl)cc2)s1`?
TLR9-MyD88 inh: 3; HSF1 inhib: 343; TLR4 MyD88 comp: -9; HSF-1 act: 274*; NOD2 RIPK2 PPI: -2

How did O=C(CN1C(=O)CC(c2ccccc2)=Nc2ccccc21)NCc1ccco1 do in these assays?
TLR9-MyD88 inh: 0; HSF1 inhib: 17; TLR4 MyD88 comp: -3; HSF-1 act: 71*; NOD2 RIPK2 PPI: -2

What do the screens show for `Cc1ccccc1/C(N)=N/OC(=O)c1ccc(F)cc1`?
TLR9-MyD88 inh: 2; HSF1 inhib: 27; TLR4 MyD88 comp: -18; HSF-1 act: 58*; NOD2 RIPK2 PPI: 4

How did COc1ccc(/C=N/NC(=O)c2ccc3c(c2)OCCO3)cc1[N+](=O)[O-] do in these assays?
TLR9-MyD88 inh: -6; HSF1 inhib: -80*; TLR4 MyD88 comp: -5; HSF-1 act: -76; NOD2 RIPK2 PPI: 0

What do the screens show for `Cc1ccc(-c2nn(C)c(=O)c3ccccc23)cc1S(=O)(=O)NCCN(C)C`?
TLR9-MyD88 inh: -4; HSF1 inhib: -61*; TLR4 MyD88 comp: 6; HSF-1 act: -67; NOD2 RIPK2 PPI: 6

What do the screens show for `COc1cccc(-c2nnn(CC(=O)O)n2)c1`?
TLR9-MyD88 inh: 2; HSF1 inhib: -9; TLR4 MyD88 comp: 1; HSF-1 act: -8; NOD2 RIPK2 PPI: 0

How did COc1ccc(CN2C(=NC(=O)C3CCCCC3)SC3CS(=O)(=O)CC32)cc1 (stereo not drawn) do in these assays?
TLR9-MyD88 inh: 8; HSF1 inhib: 4; HSF-1 act: 0; NOD2 RIPK2 PPI: -2

How did Cc1ccc(-c2nc3ncccc3o2)cc1NC(=O)c1ccc([N+](=O)[O-])o1 do in these assays?
TLR9-MyD88 inh: -6; HSF1 inhib: 91; HSF-1 act: 139*; NOD2 RIPK2 PPI: -1

Results for S=C(NCc1ccccn1)Nc1cccc(Cl)c1 ?
TLR9-MyD88 inh: -4; HSF1 inhib: 28; TLR4 MyD88 comp: 9; HSF-1 act: 60*; NOD2 RIPK2 PPI: -3

Results for Cc1c(NC(=O)C2CC(c3ccc(F)cc3)=NO2)c(=O)n(-c2ccccc2)n1C (stereo not drawn) ?
TLR9-MyD88 inh: -7; HSF1 inhib: -84*; TLR4 MyD88 comp: -5; HSF-1 act: -88; NOD2 RIPK2 PPI: -1

How did Cc1cccc(S(=O)(=O)c2c(N)n(/N=C/c3ccccc3)c3nc4ccccc4nc23)c1 do in these assays?
TLR9-MyD88 inh: -2; HSF1 inhib: -1; TLR4 MyD88 comp: 10; HSF-1 act: 7; NOD2 RIPK2 PPI: -4

What do the screens show for `COc1cc(/C=N/OCC(=O)NC2CCCCC2C)ccc1OCc1ccc(Cl)cc1` (stereo not drawn)?
TLR9-MyD88 inh: -10; HSF1 inhib: -11; TLR4 MyD88 comp: 4; HSF-1 act: 2; NOD2 RIPK2 PPI: -1

Results for CCOc1cc(CNc2ccc3c(c2)OCCO3)cc(Br)c1OCC ?
TLR9-MyD88 inh: 7; HSF1 inhib: -82*; TLR4 MyD88 comp: -7; HSF-1 act: -85; NOD2 RIPK2 PPI: 2

How did CC(=O)Cn1ncc(Br)c(Br)c1=O do in these assays?
TLR9-MyD88 inh: 13; HSF1 inhib: -94*; TLR4 MyD88 comp: 23; HSF-1 act: -94; NOD2 RIPK2 PPI: 8

What do the screens show for `CCOC(=O)c1ccccc1NC(=S)N1CCN(C(=O)c2ccco2)CC1`?
TLR9-MyD88 inh: -2; HSF1 inhib: -5; HSF-1 act: 6; NOD2 RIPK2 PPI: -21

How did COc1ccc(CCNC(=O)CN2C(=O)NC(Cc3c[nH]c4ccccc34)C2=O)cc1 (stereo not drawn) do in these assays?
TLR9-MyD88 inh: -7; HSF1 inhib: 3; HSF-1 act: 26; NOD2 RIPK2 PPI: -9

How did CCN(CC)C(=O)COC(=O)c1ccc(C)c(NC(=O)c2ccco2)c1 do in these assays?
TLR9-MyD88 inh: 5; HSF1 inhib: -59*; TLR4 MyD88 comp: -5; HSF-1 act: -67; NOD2 RIPK2 PPI: 3

How did COC(=O)/C(=C\c1cc(OC)c(OC)c(OC)c1)c1nc2ccccc2[nH]1 do in these assays?
TLR9-MyD88 inh: 3; HSF1 inhib: 1; TLR4 MyD88 comp: -27; HSF-1 act: -1; NOD2 RIPK2 PPI: -5
